Bioassay records from PubChem.
In the library only some 12% were active in any assay of this set; here they are far more common.
HP1b chromo inh – HP1-beta chromodomain-methylated histone interaction inhibition; P83916; AlphaScreen HP1-beta / biotin-H3K9me3 peptide binding; Potency, µM (doses to about 114 µM), actives largely listed as inhibitors; 390,000 tested, 0.56% active; AID 540317; note: nearly all actives have a fitted effect of over 70% in size
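HP1-beta protein (50 nM final) preincubated 30 min at room temperature with biotinylated H3(1-18)K9me3 peptide (50 nM) in PBS pH 7.4, 0.01% Tween-20, then compound added for 30 min. AlphaScreen streptavidin donor/nickel chelate acceptor beads (10 ug/mL final), 30 min dark, luminescence read.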
G9a block – G9a (human) methyltransferase inhibition; 350,000 tested, 8.8% active; G9a H3K9 monomethylation, AlphaScreen, 2 h; Potency, µM (top dose mostly 102 µM), usual class: inhibitors; Q96KQ7; AID 504332; note: nearly all actives have a fitted effect of over 75% in size
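Enzyme 20 nM + cpd, 15 min RT; add b-H3K9 pep 500 nM / SAM 20 uM; 2 h RT; anti-H3K9me1 Ab 0.5 ug/mL + SA donor / anti-rabbit acceptor beads 20 ug/mL each, 10 min; AlphaScreen read.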
Sfp inh – Sfp phosphopantetheinyl transferase inhibition | Q9F4F7 | Biochemical Sfp PPTase activity, qHTS | Potency, µM, usual class: inhibitors | 310,000 tested, 3.5% active | AID 1490;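 note: the enzyme is Sfp with the accession as filed and its product quenches rhodamine fluorescence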
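After 15 min at room temperature with compound, 15 nM Sfp received 5 uM rhodamine-CoA plus 12.5 uM BHQ-2-ybbR (50 mM Hepes pH 7.6, 10 mM MgCl2). Rate came from the fluorescence difference over 30 min, ex 525/em 598 nm.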
TDP1 inh – TDP1 (human) enzyme inhibition; Q9NUW8; recombinant TDP1, AlphaScreen DNA substrate cleavage; Potency, µM (highest dose often 130 µM), usual class: inhibitors; 350,000 tested, 0.28% active; AID 485290; note: nearly all actives have a fitted effect of over 40% in size
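Here, a 5' biotin and 3' phosphotyrosine-FITC DNA oligonucleotide reports Tdp1 activity: intact substrate bridges AlphaScreen beads, while cleavage leaves a 3' phosphate and drops signal. All incubations at room temperature.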
JMJD2A Tudor inh – inhibitors of human JMJD2A Tudor domain | AID 504339 | 390,000 tested, 4.4% active | AlphaScreen JMJD2A-Tudor / H3K4me3 peptide binding | Potency, µM (highest dose often 114 µM), hits mostly inhibitors; note: nearly all actives have a fitted effect of over 50% in size
BAZ2B block – BAZ2B (human) inhibition | Q9UIF8 | AlphaScreen BAZ2B-H3K14Ac peptide displacement | Potency, µM (series often up to 114 µM), usual class: inhibitors | 360,000 tested, 4.4% active | AID 504333; note: nearly all actives have a fitted effect of over 60% in size
Target sequence (Q9UIF8 whole entry, looked up): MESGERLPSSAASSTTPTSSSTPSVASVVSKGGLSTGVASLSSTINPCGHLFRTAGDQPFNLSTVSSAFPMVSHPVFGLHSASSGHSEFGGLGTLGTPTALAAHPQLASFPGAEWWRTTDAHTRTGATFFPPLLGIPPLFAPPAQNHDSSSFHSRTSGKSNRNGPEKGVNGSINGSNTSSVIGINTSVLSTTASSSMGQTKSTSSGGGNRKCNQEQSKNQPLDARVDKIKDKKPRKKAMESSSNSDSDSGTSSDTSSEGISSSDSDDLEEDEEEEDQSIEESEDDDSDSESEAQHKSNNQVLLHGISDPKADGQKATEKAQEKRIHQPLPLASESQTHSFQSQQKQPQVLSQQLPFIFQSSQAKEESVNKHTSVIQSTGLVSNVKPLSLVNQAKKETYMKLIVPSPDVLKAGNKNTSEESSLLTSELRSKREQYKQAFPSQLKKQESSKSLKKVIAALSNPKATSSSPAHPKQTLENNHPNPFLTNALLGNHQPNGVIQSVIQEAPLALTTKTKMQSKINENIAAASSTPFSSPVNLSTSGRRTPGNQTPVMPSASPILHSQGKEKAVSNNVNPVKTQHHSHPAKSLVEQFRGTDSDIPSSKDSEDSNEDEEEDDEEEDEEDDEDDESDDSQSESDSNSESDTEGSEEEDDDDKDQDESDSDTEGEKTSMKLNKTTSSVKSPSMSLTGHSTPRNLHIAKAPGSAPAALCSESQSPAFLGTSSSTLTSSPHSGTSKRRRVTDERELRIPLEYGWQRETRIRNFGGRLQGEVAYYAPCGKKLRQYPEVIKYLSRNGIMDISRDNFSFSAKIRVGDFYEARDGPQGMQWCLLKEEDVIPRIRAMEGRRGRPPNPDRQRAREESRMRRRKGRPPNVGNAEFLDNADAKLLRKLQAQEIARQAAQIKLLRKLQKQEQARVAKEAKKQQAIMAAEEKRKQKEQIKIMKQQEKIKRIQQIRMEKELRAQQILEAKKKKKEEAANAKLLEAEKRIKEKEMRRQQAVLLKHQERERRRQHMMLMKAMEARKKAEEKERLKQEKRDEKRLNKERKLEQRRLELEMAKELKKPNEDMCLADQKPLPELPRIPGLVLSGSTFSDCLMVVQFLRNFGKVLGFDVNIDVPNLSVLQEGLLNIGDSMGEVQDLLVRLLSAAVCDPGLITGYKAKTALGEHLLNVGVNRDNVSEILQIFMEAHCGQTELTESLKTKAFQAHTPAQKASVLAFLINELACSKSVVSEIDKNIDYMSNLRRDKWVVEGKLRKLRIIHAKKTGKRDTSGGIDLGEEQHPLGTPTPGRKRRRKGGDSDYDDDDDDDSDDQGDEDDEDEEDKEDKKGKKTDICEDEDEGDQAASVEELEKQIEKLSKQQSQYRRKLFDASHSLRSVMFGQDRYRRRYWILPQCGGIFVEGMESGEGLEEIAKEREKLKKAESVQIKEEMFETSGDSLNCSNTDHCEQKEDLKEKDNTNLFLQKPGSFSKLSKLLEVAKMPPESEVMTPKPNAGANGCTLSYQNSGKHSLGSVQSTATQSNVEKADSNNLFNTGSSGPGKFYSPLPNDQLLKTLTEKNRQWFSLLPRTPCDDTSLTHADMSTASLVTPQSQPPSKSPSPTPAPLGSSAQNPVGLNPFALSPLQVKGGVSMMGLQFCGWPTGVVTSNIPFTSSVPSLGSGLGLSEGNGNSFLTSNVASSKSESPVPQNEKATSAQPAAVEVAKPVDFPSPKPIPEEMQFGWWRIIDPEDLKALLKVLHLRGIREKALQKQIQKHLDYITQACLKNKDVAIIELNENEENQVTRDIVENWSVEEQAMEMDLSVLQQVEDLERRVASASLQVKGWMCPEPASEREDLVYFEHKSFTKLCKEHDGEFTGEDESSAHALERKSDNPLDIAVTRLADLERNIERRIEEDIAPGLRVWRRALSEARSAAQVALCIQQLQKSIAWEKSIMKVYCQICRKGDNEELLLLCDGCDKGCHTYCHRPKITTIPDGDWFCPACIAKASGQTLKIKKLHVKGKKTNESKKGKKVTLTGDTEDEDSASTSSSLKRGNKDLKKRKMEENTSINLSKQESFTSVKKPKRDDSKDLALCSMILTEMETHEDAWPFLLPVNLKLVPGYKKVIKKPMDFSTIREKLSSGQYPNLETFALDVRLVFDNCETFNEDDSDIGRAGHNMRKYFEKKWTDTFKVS
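BAZ2B 50 nM plus b-H3(5-23)K14Ac 50 nM, PBS pH 7.4/0.01% Tween-20, 30 min RT; compound added (max 110 uM), 30 min RT; streptavidin donor/Ni-chelate acceptor beads 10 ug/mL final, 20 min dark; AlphaScreen read.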
Each line names hits and unclear results; the compound was inactive in the other large screens. Calls come from the whole dose curve; as a rule, active = well fitted curve in the direction sought with a large enough effect; inconclusive = small, poorly fitted or top-dose-only effect, or another doubt; inactive = no such curve, though single readings can be large; an effect the other way counts as inactive or inconclusive.

Cc1cn([C@H]2C[C@H](O)[C@@H](CCC(=O)NCCCn3ccnc3)O2)c(=O)[nH]c1=O	none (no result: G9a block, Sfp inh, BAZ2B block)
O=C(CC1N=C2c3ccccc3N=C(SCc3ccc(F)cc3)N2C1=O)NCc1ccco1 (centres undefined)	Sfp inh inconclusive, JMJD2A Tudor inh inconclusive
COc1ccc(/C=C/c2onc(C)c2S(=O)(=O)N2CCC(C(=O)N3CCC(C)CC3)CC2)cc1	none
CN(C)CCNC(=O)c1cc2sc3ccccc3c2s1	G9a block inconclusive
CC(=O)c1cccc(NC(=O)c2nc(-c3ccc(C)cc3)n3c2CCCCC3)c1	none (no result: Sfp inh)
O=C(CC1Sc2ccccc2NC1=O)NCc1ccccc1 (centres undefined)	none
CSc1ncc(C(=O)NCc2ccccc2)c(-c2ccccc2)n1	none (no result: Sfp inh)
Cc1cc(C)n2c(SCC(=O)NCc3ccc4c(c3)OCO4)nnc2n1	G9a block 11.2µM, Sfp inh 70.8µM, JMJD2A Tudor inh 79.4µM (no result: TDP1 inh)
Cc1cc(N2C(=O)C(O)=C(C(=O)c3cc4ccccc4o3)C2c2ccc(Cl)cc2)no1 (centres undefined)	JMJD2A Tudor inh inconclusive, BAZ2B block inconclusive
Cc1ccc(CN(Cc2ccco2)C(=O)c2ccc(Cl)cc2)o1	JMJD2A Tudor inh inconclusive (no result: Sfp inh)
COc1cc(CNCc2ccc(C)cc2)cc(OC)c1OC	HP1b chromo inh inconclusive, G9a block 28µM, JMJD2A Tudor inh 20µM, BAZ2B block 71µM (no result: TDP1 inh)
COc1ccc2[nH]c3c(c2c1)CCN1C(=O)C(CC(=O)NCc2ccco2)C[C@H](C(=O)N(C(C)C)C(C)C)[C@@]31C (some centres undefined)	JMJD2A Tudor inh inconclusive (no result: G9a block, Sfp inh, BAZ2B block)
Cc1c(NC(=S)NC(=O)c2ccc(Cl)cc2)c(=O)n(-c2ccccc2)n1C	none (no result: G9a block, Sfp inh, TDP1 inh, BAZ2B block)
CCN(CC)CCCNC(=O)CSc1nc2nc(C)c(Cc3ccccc3C)c(C)n2n1	none (no result: Sfp inh)
CN(C)c1ccc(/C=C2\SC(=O)N(CC(O)Cn3c4ccccc4c4ccccc43)C2=O)cc1 (centres undefined)	none
O=C(CC1C[C@H](C(=O)N2CCCCC2)[C@@]2(CCc3ccccc3)c3[nH]c4ccccc4c3CCN2C1=O)NCCCn1ccnc1 (some centres undefined)	JMJD2A Tudor inh inconclusive (no result: G9a block, Sfp inh, BAZ2B block)
COC(=O)\C(C(C)=O)=C(/C=C/C=C/C=C/N(C)C)N(C)C	HP1b chromo inh inconclusive, G9a block 31.6µM, TDP1 inh 3.16µM, JMJD2A Tudor inh 11.2µM, BAZ2B block 17.8µM
Nc1cc(OC(=O)c2c(F)cccc2Cl)nn1S(=O)(=O)c1ccccc1	none
CCc1ccc(CN2CCSCC2)cc1	HP1b chromo inh inconclusive, JMJD2A Tudor inh 2.2µM, BAZ2B block inconclusive (no result: G9a block, TDP1 inh)
COc1cc(C(=O)NC(=S)Nc2ccc3c(c2)C(=O)N(C)C3=O)cc(OC)c1OC	G9a block 44.7µM, JMJD2A Tudor inh inconclusive
Cc1ccc(S(=O)(=O)N2CCCCC2)cc1C(=O)N1CCCCCC1	none (no result: Sfp inh)
CC(C)(C)NC(=O)NC(=O)CN1CCN(S(=O)(=O)c2ccccc2)CC1	none
COc1ccc(OC)c(NC(=S)NCCCN2CCOCC2)c1	G9a block inconclusive, Sfp inh 50µM
Cc1ccc(S(=O)(=O)N2CCN(C(=O)COC(=O)CNC(=O)c3ccc(Cl)cc3Cl)CC2)c(C)c1	JMJD2A Tudor inh 25.1µM (no result: G9a block, Sfp inh, TDP1 inh, BAZ2B block)
COc1ccc(OC)c(C2C(C(=O)c3sc(C)nc3C)=C(O)C(=O)N2CCN2CCOCC2)c1 (centres undefined)	G9a block 44.7µM
CC(C)c1ccc(C2NC(=S)NC3=C2C(=O)CCC3)cc1 (centres undefined)	none
CCN(CC)CCCNC(=O)c1nn(C)c2c1CS(=O)(=O)c1ccccc1-2	G9a block 25µM (no result: Sfp inh)
CC/C(O)=C(\C#N)c1nnc2n1CCCCC2	Sfp inh 89µM, JMJD2A Tudor inh 3.5µM, BAZ2B block 79µM
COc1cccc(CN2CCNC(=O)C2CC(=O)NC2Cc3ccccc3C2)c1 (centres undefined)	G9a block 44.7µM, BAZ2B block inconclusive
CCOC(=O)c1scc(-c2ccccc2)c1S(=O)(=O)Nc1ccccc1OC	G9a block 14.1µM, BAZ2B block inconclusive (no result: Sfp inh)
CCN(CC)CCNC(=O)c1ccc(NC(=O)c2cccc(S(=O)(=O)N3CCc4ccccc43)c2)cc1	HP1b chromo inh inconclusive, G9a block 32µM, JMJD2A Tudor inh inconclusive (no result: Sfp inh)
COc1ccc2[nH]c(=O)c(CN(CC3CCCO3)S(=O)(=O)c3ccccc3F)cc2c1 (centres undefined)	none (no result: TDP1 inh)
CC(Oc1ccc(F)cc1)C(=O)Nc1ccc(N2CCOCC2)cc1N1CCOCC1 (centres undefined)	G9a block 56µM (no result: Sfp inh, TDP1 inh)
CCOc1ccc(N=NC2C(=O)N(C(N)=S)N=C2C)cc1 (centres undefined)	none (no result: TDP1 inh)
CCOc1ccc(-c2c(=O)n(O)c3ccccc3[n+]2[O-])cc1	JMJD2A Tudor inh 79µM, BAZ2B block 56µM (no result: TDP1 inh)
Cn1/c(=N/N=C/c2ccccn2)sc2ccccc21	HP1b chromo inh inconclusive, G9a block inconclusive, JMJD2A Tudor inh 89.1µM, BAZ2B block inconclusive
Cc1cc(O)c(N=Nc2ccc(C(=O)O)cc2)cc1C	JMJD2A Tudor inh inconclusive (no result: G9a block, Sfp inh, TDP1 inh, BAZ2B block)
Cc1ccccc1CNC(=O)c1ccccc1N	none
Cc1ccc(NC(=O)CCC(=O)NNC(=O)/C=C/C(=O)O)c(C)c1	G9a block 10µM, JMJD2A Tudor inh inconclusive
COC(=O)C1CCN(C(=O)COC(=O)CNS(=O)(=O)c2ccc(SC)c([N+](=O)[O-])c2)CC1	TDP1 inh 35µM (no result: Sfp inh)
Cc1ccc(-c2cc(-c3ccc(Cl)cc3)c(C#N)c(N)n2)o1	G9a block 5.6µM, Sfp inh 8.9µM, JMJD2A Tudor inh 79µM, BAZ2B block 56µM
COc1ccc(C(=O)Nc2cc(C(F)(F)F)ccc2-n2cncn2)cc1	none
Cc1cc(NC(CC(C)C)C(=O)O)nc(Cc2ccccc2)n1 (centres undefined)	none
O=C(Nc1ccccc1C(=O)N1CCCCC1)c1ccccc1C(F)(F)F	none
O=C(O)c1cc([N+](=O)[O-])c(N2CCCC2)c([N+](=O)[O-])c1	G9a block 8.9µM
COc1ccc(-c2nnnn2C)cc1S(=O)(=O)Nc1ccc(C)cc1C	none
Cc1oc(C)c2c(=O)ccc3c(c12)OC(N)=C(C#N)C3c1ccc(F)cc1 (centres undefined)	HP1b chromo inh inconclusive, G9a block inconclusive, Sfp inh inconclusive, BAZ2B block 56.2µM
O=C(c1ccco1)N1CCN(S(=O)(=O)c2ccc(Br)s2)CC1	G9a block 13µM, Sfp inh inconclusive
O=C1NC2=C(CCc3ccccc32)C(c2ccccc2)N1 (centres undefined)	G9a block 45µM
NNC(=S)Nc1cccc(-c2n[nH]c(=S)o2)c1	G9a block 3.2µM, Sfp inh 79µM, JMJD2A Tudor inh inconclusive
COc1cc(/C=C(/C#N)C(=O)NC(C)c2ccccc2)cc(OC)c1O (centres undefined)	G9a block 14.1µM, BAZ2B block inconclusive (no result: TDP1 inh)
COc1ccc(S(=O)(=O)N2CCCCC2)cc1NC(=O)Cc1sc(C)nc1-c1ccc(F)cc1	none (no result: Sfp inh)
CN(CC(=O)Nc1cccc(F)c1)C(=O)c1cc(=O)[nH]c2ccccc12	G9a block 8.9µM (no result: Sfp inh)
CC(C)CC(=O)Nc1ccc(S(=O)(=O)NCc2ccco2)cc1	G9a block 18µM
CSCCC(C(=O)O)N1C(=O)c2ccc(C(=O)O)cc2C1=O (centres undefined)	G9a block 25µM, JMJD2A Tudor inh 79µM
COCCn1c(=S)[nH]c2cc(C(=O)N3CCc4ccccc4C3)ccc2c1=O	JMJD2A Tudor inh 31.6µM
